# FBPA Giardia inh: qHTS Assay for Inhibitors of Fructose-1,6-bisphosphate Aldolase from Giardia Lamblia; A8B2U2; purified Giardia FBPA; Potency, µM (top dose mostly 59.6 µM), inactives show at the top dose activity, negative = inhibition, most hits filed as inhibitors; 0.71% of 290,000 active; AID 2451, 2010; note: potency is the fitted concentration of half-maximal effect; nearly all actives have a fitted effect of over 55% in size
# Target sequence (A8B2U2 whole entry, looked up): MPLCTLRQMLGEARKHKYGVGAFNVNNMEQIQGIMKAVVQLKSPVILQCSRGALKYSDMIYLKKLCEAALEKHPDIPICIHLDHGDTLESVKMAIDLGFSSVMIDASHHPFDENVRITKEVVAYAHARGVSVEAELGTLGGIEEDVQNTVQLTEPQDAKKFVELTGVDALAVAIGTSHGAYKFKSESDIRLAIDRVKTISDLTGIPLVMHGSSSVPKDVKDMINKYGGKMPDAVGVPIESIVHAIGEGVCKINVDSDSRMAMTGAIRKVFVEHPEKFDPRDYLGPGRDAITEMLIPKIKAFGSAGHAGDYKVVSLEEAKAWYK
#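 40 nM FBPA preincubated 10 min at RT with compound (up to 57.5 uM final), then substrate plus GAPDH/TPI/NAD/arsenate coupling and diaphorase/resazurin added. Fluorescence read after 20 min at RT, 525/598 nm.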
# HCMV antiviral: qHTS Assay for inhibitors of the human cytomegalovirus (HCMV); 4.5% of 410,000 active; HFF cells, HCMV-luciferase reporter, 72 h; hits give low values; AID 1259415, 2018; activity change, negative = inhibition, % at 57.5 µM; in the data active = activity change below about -60%; inconclusive = no clear call, values can overlap the other calls; inactive = above about -39%
#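 Cell-based, HFFs, 1000 cells/well, 16 h 37C; cpds in DMSO + HCMV-luc, MOI 1 PFU/cell; 72 h 37C; OneGlo luminescence after 5 min RT; norm. to buffer vs Salinomycin 10uM.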
# HCV inh: qHTS Assay for Inhibitors of Hepatitis C Virus (HCV); Huh7.5.1 HCVcc-Cre infection, luciferase reporter, 44 h; Potency, µM (series often up to 41.8 µM), for the others: at the highest dose activity change, negative = inhibition, hits mostly inhibitors; 3.4% of 340,000 active; AID 651820, 2012; note: potency is the fitted concentration of half-maximal effect
#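 Cells seeded at 1,000/well and cultured 4 h, then compounds added followed by HCVcc-Cre virus (~0.5 moi). After 44 h further culture, luciferase substrate was added, plates held 15 min at room temperature, and luminescence read for 15 sec.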
# VACV mCherry inh: qHTS for Stage-Specific Inhibitors of Vaccinia Orthopoxvirus: mCherry Reporter Primary qHTS | 0.63% of 310,000 active | AID 720579, 2013 | Potency, µM (top dose mostly 36.5 µM), for the others: top-dose activity change, negative = inhibition, actives largely listed as inhibitors | Vaccinia virus mCherry reporter infection, fluorescence; calls by dose curve; tested in A549 cells; note: potency is the fitted concentration of half-maximal effect; nearly all actives have a fitted effect of over 35% in size
# FMDV antiviral: High Throughput Screening for Foot and Mouth Disease Virus Antivirals. FMDV antiviral cell-based qHTS. Potency, µM (doses to about 57.9 µM), without a hit: top-dose activity change, negative = inhibition, actives largely listed as inhibitors. 1.2% of 410,000 active. AID 1159524, 2015; calls by dose curve; tested in HEK293T cells; note: read-out not given here; potency is the fitted concentration of half-maximal effect; nearly all actives have a fitted effect of over 45% in size
# VACV Venus inh: qHTS for Stage-Specific Inhibitors of Vaccinia Orthopoxvirus: Venus Reporter Primary qHTS; Potency, µM (titrated, usually from 36.5 µM), for inactives: top-dose activity change, negative = inhibition, actives largely listed as inhibitors; 0.46% of 330,000 active; AID 720580, 2013; Vaccinia virus Venus reporter expression, fluorescence; calls by dose curve; tested in A549 cells; note: potency is the fitted concentration of half-maximal effect; nearly all actives have a fitted effect of over 30% in size
# * = called active by the depositor; i = inactive; ? = inconclusive; · = no result shown; [ ] = dose if it differs, or a comment. An excerpt weighted towards active compounds, which were near 7.5% of everything screened. Unless noted, calls come from the whole dose curve; as a rule, active = well fitted curve in the direction sought with a large enough effect; inconclusive = small, poorly fitted or top-dose-only effect, or another doubt; inactive = no such curve, though single readings can be large; an effect the other way counts as inactive or inconclusive. % is set by controls: 0 for no effect and ±100 for the full control effect.
SMILES,FBPA Giardia inh,HCMV antiviral,HCV inh,VACV mCherry inh,FMDV antiviral,VACV Venus inh
Cc1ccc(NC(=O)CSc2nc(-c3ccc(F)cc3)nc3c2Cc2c(CO)cnc(C)c2O3)cc1C,·,4,·,1%,-19%,-3%
COc1cccc(C(O)c2nc(-c3ccncc3)cs2)c1 (stereo not given),·,-76*,·,?,?,?
O=C(NC(=S)Nc1ccc(CN2CCOCC2)cc1)c1ccc(-c2ccc(Br)cc2)o1,0%,·,8%,i,-30%,17%
Cc1nc2scc(C)n2c(=O)c1S(=O)(=O)N1CCN(c2ccc([N+](=O)[O-])cc2)CC1,5%,21,13%,-16%[7.34 µM],1%,-13%[7.34 µM]
COc1ccc(Cn2ccc3nc(C)c(C(=O)NCc4ccc(OC)cc4OC)cc3c2=O)cc1,·,-4,·,-6%,?,-14%
O=C(Nc1ccc(CN2CCOCC2)cc1)c1ccc(-c2cccc(Cl)c2)o1,·,-86*,?,·,35µM*,·
Cc1cc(-c2ccccc2)n(-c2cc(N/N=C/c3ccccc3O)ncn2)n1,0%,-96*,?,?,?,?
COc1cc(/C=N/NC(=O)c2ccc3ccccc3c2)ccc1Oc1ccc([N+](=O)[O-])cn1,5%,?,3.5µM*,-19%,?,-4%
COc1ccc(C(=O)Nc2cc(OC)ccc2OC)cc1,1%,15,11µM*,-21%[1.46 µM],4%,-7%
Cc1oc(-c2ccc(Cl)cc2)nc1CN1CCCC(C(=O)NCc2ccccn2)C1 (stereo not given),5%,?,?,·,-5%,·
O=C(c1cccc(F)c1)N1CCCC(C(=O)N2CCCCCC2)C1 (stereo not given),-6%,-3,12%,·,0%,·
O=C1CN(/N=C/c2ccc(-c3ccc([N+](=O)[O-])cc3)o2)C(=O)N1,·,·,·,i,-6%[97.4 µM],-9%[60.7 µM]
CC(C)c1ccc(C(CC(=O)c2ccc(Cl)cc2)C(=O)O)cc1 (stereo not given),12%,45,19%,-13%,1%,-23%
COCCCNC(=O)c1cc(-c2ccc(OC)cc2)nc2n[nH]c(-c3ccc(Cl)cc3)c12,·,-8,·,-9%,0%,-5%
CC(=O)Nc1ccc(Oc2sc(C(=O)c3ccccc3)c(N)c2C#N)cc1,7%,-88*,?,·,?,?
CCCNC(=O)N1CC(=O)N2[C@H](CO)[C@@H](c3ccc(Br)cc3)[C@@H]2C1,·,8,·,·,·,·
Nc1ccn([C@@H]2O[C@H](CO)[C@@H](OP(=O)(O)O)[C@H]2O)c(=O)n1,8%,·,·,·,·,·
CC(C)C[C@H]1CNC(=O)C(=O)N1C[C@H]1CCCN1C[C@H](CC(C)C)N1C[C@H](Cc2ccccc2)N(CC2CCCCC2)C(=O)C1=O,·,-1,·,-6%,25%,-12%
COC(=O)[C@@H]1CCCN1S(=O)(=O)Cc1ccccc1,·,·,·,i,·,-6%
Cn1c(/C=C/c2ccc(Cl)cc2Cl)c([N+](=O)[O-])c(=O)n(C)c1=O,11%,-98*,?,·,32µM*,·
CCN1CCN(c2cc(C)c3cc(NC(=S)NCCN(C)C)ccc3n2)CC1,11%,32,?,-28%,9%,-30%
CC1CCC2C(=O)N(c3ccc(Cc4ccncc4)cc3)C(=O)C2C1 (stereo not given),8%,-75*,?,-20%,?,-7%
COc1ccc(NC(=O)COc2cc(C)cc(C)c2)cc1S(=O)(=O)N1CCCCC1,·,-34,4µM*,-30%,-29%,?
CC(=O)NC(c1cc(F)c2cccnc2c1O)C1CC1 (stereo not given),·,27,·,·,?,·
CCCCOc1ccccc1NC(=O)c1scc2c1OCCO2,4%,-28,13µM*,i,?,-24%
SMILES,FBPA Giardia inh,HCMV antiviral,HCV inh,VACV mCherry inh,FMDV antiviral,VACV Venus inh
CCOC(=O)Cc1csc(N/C(=N/S(=O)(=O)c2cc(Br)ccc2OCC)c2ccccc2)n1,10%,?,4%,-13%,0%,-5%
COc1ccc(/C=C/c2cc(-c3ccc(C)cc3)o[n+]2C)cc1,4%,-104*,?,?,2.8µM*,?
CCN(CC)C(=O)[C@H]1CC(CC(=O)NCCCn2ccnc2)C(=O)N2CCc3c([nH]c4ccc(OC)cc34)[C@]12C (stereo not given in full),·,6,6%,-8%,-24%,-9%
O=C1CSC(=S)N1Cc1cccnc1,?,-98*,?,·,?,213%
CC(=O)Nc1ccc(-c2cc(C(=O)O)c3cc4ccccc4cc3n2)cc1,·,8,·,i,10%,-4%
CCc1cccc(NC(=O)COC(=O)c2cc([N+](=O)[O-])ccc2N2CCOCC2)c1,·,-4,10µM*,-2%,?,-22%
c1ccc(C(c2cccs2)c2c[nH]c3ccccc23)cc1 (stereo not given),·,-66*,·,-24%,?,-11%
NCCCN(Cc1ccc(Cl)c(Cl)c1)c1ccccn1,·,·,·,-1%,·,-20%
COc1ccc(Oc2nc(C)nc3c2oc2ccccc23)cc1,-3%,-68*,8.9µM*,?,?,?
COc1ccc(NC(=O)CSc2nc(-c3ccc(F)cc3)c3cccc(C)c3n2)cc1,·,-20,·,-11%,-15%,-18%
COC(=O)c1[nH]c2ccc(C)cc2c1NC(=O)CN1CCc2cc(OC)c(OC)cc2C1,-6%,-11,10µM*,·,?,?
COc1ccc(Sc2cnn(-c3ccccc3)c(=O)c2Cl)cc1,1%,?,-12%,13µM*,?,?
Cc1nn(Cc2ccc(Cl)cc2)c(C)c1NC(=O)C(c1ccccc1)c1ccccc1,3%,-64*,?,-14%,-10%,-12%
CCc1ccc(CN2CCC(n3nccc3NC(=O)c3ccccc3C)CC2)cc1,·,-35,14µM*,i,-11%,-14%
O=C(Nc1ccc2oc(=O)ccc2c1)c1ccc(-c2cccc(Cl)c2)o1,7%,-64*,10µM*,-2%,-17%,-2%
COc1ccc(Br)cc1/C=N/NS(=O)(=O)c1ccccc1,·,-87*,·,-20%,9%,?
COC1C(CO)OC(n2c3c(Cl)cccc3c3c4c(c5c6cccc(Cl)c6[nH]c5c32)C(=O)NC4=O)C(O)C1O (stereo not given),·,-98*,?,?,-19%,?
Cc1ccc(NC(=O)Nc2ccc([N+](=O)[O-])cc2)nc1,2%,-70*,-1%,-4%,34%,-2%

# From PubChem
